From PubChem BioAssay (NCATS) come the findings set out here.

Several values for one entry are separate records, joined by “and”; a condition that tells them apart may be missing. Equal values may be shown once. Inconclusive results are not listed. Activity calls are given as the source filed them. Unless noted, the call rests on the fitted dose curve; in most records, active means well fitted curve in the direction sought with a large enough effect; inconclusive means small, poorly fitted or top-dose-only effect, or another doubt; inactive means no such curve, though single readings can be large; an effect the other way counts as inactive or inconclusive.

Assay [1] in a line: Cell Viability - Jurkat (AID 426;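 active means dose-dependent loss of cell ATP signal giving a full or clear fitted curve, ranked by lower potency value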;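 further: potency means the concentration at half of the fitted maximal effect; cells exposed to compound for 40 hours at 37 °C before ATP read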). As to conditions: qHTS. The gist of the method:
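Seed 5000 Jurkat E6-1 cells/well; add compound; incubate 40 hr at 37 °C; add CellTiter-Glo; wait 20 min at room temperature; read luminescence. Fit concentration-response with Hill equation for AC50.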
(Quantitative high-throughput screening tests each substance at several concentrations.)

A short description of assay [2]: Cell Viability - Hek293 (AID 427;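 active means compounds whose dose-response curve shows a full or clear partial loss of cell viability, called from curve shape rather than a numeric limit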;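 further: potency means the concentration at half of the fitted maximal effect; cells exposed to compound for 40 hours at 37 °C before reading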). As to conditions: qHTS. The method, boiled down:
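Luminescent ATP content (CellTiter-Glo, 20 min at room temperature) was measured after a 40 hr, 37 °C compound exposure of HEK293 cells. AC50 values came from Hill-equation fits of qHTS concentration-response data normalized to DMSO and 100 uM tamoxifen.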

The nature of assay [3]: Cell Viability - NIH 3T3 (AID 541).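 Further: cells exposed to compound for 40 hours; plate controls were DMSO alone for no effect and tamoxifen positive control for full effect; nearly all actives have a fitted effect of over 25% in size.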 The settings on record: NIH 3T3 cell viability, qHTS; activity change, negative = cytotoxicity: at 92.2 µM (top of the series). The gist of the method: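 AC50 values reflect concentration-dependent loss of intracellular ATP in NIH 3T3 cells after 40 hr treatment in complete culture medium, quantified by luciferase-based luminescence.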

Assay [4] is described as follows: Cell Viability - LYMP2-004 (AID 966).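 Further: plate controls were DMSO only for no effect and tetraoctylammonium bromide control for full effect; nearly all actives have a fitted effect of over 65% in size.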 As to conditions: LYMP2-004 lymphoblastoid cell viability, qHTS; series mostly up to 92.2 µM. The method, boiled down: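 Acute toxicity is scored as a concentration-dependent drop in intracellular ATP, quantified by luciferase luminescence, in human lymphoblastoid cells exposed to compound for 24 hr. AC50 derives from Hill-equation modelling.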

Assay [5] addresses Glucocorticoid receptor (Homo sapiens) (UniProt P04150). Briefly: qHTS assay for small molecule agonists of glucocorticoid receptor signaling (AID 588532; active means well fitted curve in the direction sought with a large enough effect in the signal ratio, with a control signal flat; the % refers to the signal ratio;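 further: 100% = dexamethasone at 0.1 µM and 0% = DMSO only wells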). The settings on record: HeLa MMTV-bla, beta-lactamase ratio, agonist, 18 h; stronger effect = higher value; percent of dexamethasone control, DMSO zero. The method, boiled down: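 MMTV-bla HeLa beta-lactamase reporter cells in 1% charcoal/dextran FBS medium, compounds up to 92 uM for 18 h at 37 C, CCF4 readout; normalized to 0.1 uM dexamethasone (100%), EC50 and efficacy from Hill fits.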

The target is the same in assay [6]. Briefly: qHTS assay for small molecule antagonists of glucocorticoid receptor signaling (AID 588533; active means well fitted inhibition curve with a large enough effect in the signal ratio, with a control signal flat, not every such curve was filed as active; the % refers to the signal ratio;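 further: cells stimulated with 2 nM dexamethasone as agonist; on the % scale 0 is the no-effect control and ±100 the full control effect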). As to conditions: HeLa MMTV-bla, GRE beta-lactamase ratio, antagonist mode, 18 h; series mostly up to 76.8 µM. The gist of the method:
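Antagonist-mode qHTS: compound titrations added to GRE-bla HeLa cells, then dexamethasone 2 nM final; 18 h, 37 C. CCF4 FRET fluorescence normalized to dexamethasone and DMSO; IC50 from Hill fit.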

Assay [7] addresses Peroxisome proliferator-activated receptor gamma (Homo sapiens) (UniProt P37231). Briefly: qHTS assay for small molecule agonists of peroxisome proliferator-activated receptor gamma signaling (AID 588536; active means well fitted curve in the direction sought with a large enough effect in the signal ratio, with a control signal flat, not every such curve was filed as active; the % refers to the signal ratio;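 further: 0% = DMSO basal wells and 100% = rosiglitazone at 2 µM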). The settings on record: HEK293 PPARg-UAS-bla, beta-lactamase ratio, 16 h, percent of rosiglitazone response, DMSO as zero; series mostly up to 76.7 µM. The gist of the method:
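Ratiometric blue/green fluorescence (405 nm excitation; 460 and 530 nm emission) from CCF4-loaded HEK293 reporter cells serves as signal. Exposure to test compounds lasts 16 h at 37 C in medium containing 1% charcoal/dextran-treated serum.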

Assay [8] concerns the target Retinoic acid receptor RXR-alpha (Homo sapiens) (UniProt P19793). Briefly: qHTS assay for small molecule agonists of retinoid X receptor alpha signaling (AID 588544; calls by dose curve;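 further: 0% = DMSO basal wells and 100% = reference agonist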). As to conditions: HEK293T RXRa-UAS-bla, beta-lactamase reporter, 18 h; series mostly up to 76.7 µM.
Assay [9] can be described thus: Cell Viability - H-4-II-E (AID 543).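 Further: cells exposed to compound for 40 hours; on the % scale 0 is the no-effect control and ±100 the full control effect; nearly all actives have a fitted effect of over 35% in size.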 The settings on record: H-4-II-E rat hepatoma viability; series mostly up to 92.2 µM. The gist of the method: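 Here, cytotoxicity is measured in the rat hepatoma line H-4-II-E as loss of intracellular ATP after 40 hr compound treatment, detected by luciferase luminescence.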
Assay [10] is described as follows: MultiTox-Fluor Cytotoxicity Assay - LYMP1-001 - Live Cells (AID 947).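 Further: 0% = DMSO only and full inhibition = tetraoctylammonium bromide control.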 The settings on record: LYMP1-001 lymphoblastoid cells, live-cell protease fluorescence viability; series mostly up to 92.2 µM.
Assay [11] concerns the target Peroxisome proliferator-activated receptor gamma (Homo sapiens) (UniProt P37231). Briefly: qHTS assay for small molecule antagonists of peroxisome proliferator-activated receptor gamma signaling (AID 588537; active means well fitted inhibition curve with a large enough effect in the signal ratio, with a control signal flat, not every such curve was filed as active; the % refers to the signal ratio;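 further: reporter cells co-stimulated with 50 nM rosiglitazone agonist during compound treatment; % of control where 0% means no effect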). As to conditions: HEK293 PPARg-UAS-bla, beta-lactamase ratio, antagonist mode; series mostly up to 76.8 µM. The gist of the method:
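Step one: plate 3000 HEK293 UAS-bla cells per well in medium with 1% stripped serum and hold 6-6.5 h at 37 C. Step two: add compound and 50 nM agonist for 16 h. Step three: CCF4 loading, fluorescence read.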

The nature of assay [12]: qHTS assay for small molecule agonists of the antioxidant response element (ARE) signaling pathway (AID 651741; active means well fitted activation curve with a large enough effect in the signal ratio; the % refers to the signal ratio; further: potency means the concentration at half of the fitted maximal effect; on activation: % of control where 0% means no effect). As to conditions: HepG2 ARE-bla reporter, beta-lactamase FRET ratio, 16 h; series mostly up to 96 µM. The gist of the method: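 HepG2 ARE-bla cells plated at 2,000 cells/well and incubated 5 h at 37 C/5% CO2 received 23 nL compound in DMSO. After 16 h at 37 C, LiveBLAzer B/G FRET substrate was applied for 2 h at room temperature and fluorescence read.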

A short description of assay [13]: qHTS assay for small molecule disruptors of the mitochondrial membrane potential - 5 hr assay (AID 651755; calls by dose curve; further: on the % scale 0 is the no-effect control and ±100 the full control effect; nearly all actives have a fitted effect of over 40% in size). As to conditions: JC-1-type ratio dye; series mostly up to 92.2 µM. The method, boiled down: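 HepG2 cells (2,000/well), attached overnight, exposed to compound 5 hr at 37C, then Mito-MPS dye 30 min. Fluorescence read for monomers (490/535 nm) and aggregates (540/590 nm).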

Assay [14] can be described thus: qHTS assay for small molecule agonists of the antioxidant response element (ARE) signaling pathway measured by Nrf2-dependant transcriptional activity (AID 720636; active means well fitted curve in the direction sought with a large enough effect in the repeat runs; an effect the other way counts as inactive or inconclusive;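 further: HepG2 cells with an ARE-driven luciferase reporter; % of control where 0% means no effect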). The settings on record: ARE-luc HepG2, Nrf2 luciferase reporter, 16 h; series mostly up to 92.4 µM. The method, boiled down:
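Attachment 6 hr at 37 C, then compound versus DMSO vehicle for 16 hr in ARE-luc HepG2 cells (1% dialyzed FBS); luminescence recorded 30 min after ONE-Glo addition at room temperature.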

For assay [15], the target named is Estrogen receptor (Homo sapiens) (UniProt P03372). Briefly: qHTS assay for small molecule antagonists of estrogen receptor alpha signaling (AID 588513; active means well fitted curve in the direction sought with a large enough effect in the signal ratio, with a control signal flat, not every such curve was filed as active; the % refers to the signal ratio; further: on the % scale 0 is the no-effect control and ±100 the full control effect). The settings on record: ER-alpha-UAS-bla HEK293, beta-lactamase ratio, antagonist mode; series mostly up to 76.9 µM. The gist of the method:
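ER-alpha-UAS-bla GripTite HEK 293 cells in medium with 2% charcoal/dextran-treated FBS were preincubated 4 h at 37 C, dosed with compound (1:2 titration), stimulated with 0.5nM 17-beta-estradiol for 18 h, then read by CCF4 beta-lactamase fluorescence.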

Assay [16] has the same target. Description: qHTS assay for small molecule agonists of estrogen receptor alpha signaling (AID 588514; calls by dose curve;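 further: 0% = vehicle only and 100% = reference agonist; nearly all actives have a fitted effect of over 70% in size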). The settings on record: ER-alpha-UAS-bla HEK293, beta-lactamase ratio, 18 h; series mostly up to 76.8 µM. The gist of the method: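 Reporter-gene assay. […] controls beta-lactamase in HEK 293 GripTite cells; after 18 hrs with compound, CCF4 substrate is added for 2 hrs and fluorescence is read.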

The nature of assay [17]: qHTS assay for environmental chemicals that activate the Aryl hydrocarbon Receptor (AhR) signaling pathway (AID 651777). Further: nearly all actives have a fitted effect of over 15% in size. Further: potency means the concentration at half of the fitted maximal effect. On activation: % of control where 0% means no effect. The settings on record: 1A2-DRE human hepatoma cells, luciferase, 24 h; activation: stronger effect = higher value. The method, boiled down:
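Concentration–response screening used 1,200 1A2-DRE cells per well, 24 hr compound exposure (37 C, 5% CO2), and One-Glo luminescence as the AhR-driven CYP1A2 reporter signal.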

Assay [18] can be described thus: Cell Viability - BJ (AID 421; calls by dose curve;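 further: potency means the concentration at half of the fitted maximal effect; cells exposed to compound for 40 hours at 37 °C before readout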). As to conditions: BJ fibroblast viability, qHTS. The gist of the method: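 Cytotoxicity as drop in intracellular ATP (CellTiter-Glo, 20 min RT) after 40 hr compound exposure of BJ fibroblasts at 37 °C. Titrations scaled between DMSO and 100 uM tamoxifen, Hill-fitted for AC50.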
The nature of assay [19]: qHTS assay for small molecule antagonists of peroxisome proliferator-activated receptor delta signaling (AID 588535; active means well fitted inhibition curve with a large enough effect in the signal ratio, with a control signal flat, not every such curve was filed as active; the % refers to the signal ratio;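 on max response: cells co-treated with a PPAR-delta agonist as stimulator during compound exposure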). The settings on record: HEK293T PPARd-UAS-bla, beta-lactamase FRET ratio, 18 h; 460 nm channel. The method, boiled down:
(§1)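 Cells were seeded at 4000 per well in assay medium containing 2% charcoal/dextran FBS and held 5 hrs at 37 C. Compounds were then added for 18 hrs. CCF4 substrate was applied for 2 hrs at room temperature before fluorescence reading.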

Assay [20] concerns the target Peroxisome proliferator-activated receptor delta (Homo sapiens) (UniProt Q03181). The assay is described as above. As to conditions: HEK293T PPARd-UAS-bla, beta-lactamase FRET ratio, 18 h; series mostly up to 76.7 µM. The gist of the method: as §1

Sequence of Retinoic acid receptor RXR-alpha (Homo sapiens) (P19793 whole entry, looked up): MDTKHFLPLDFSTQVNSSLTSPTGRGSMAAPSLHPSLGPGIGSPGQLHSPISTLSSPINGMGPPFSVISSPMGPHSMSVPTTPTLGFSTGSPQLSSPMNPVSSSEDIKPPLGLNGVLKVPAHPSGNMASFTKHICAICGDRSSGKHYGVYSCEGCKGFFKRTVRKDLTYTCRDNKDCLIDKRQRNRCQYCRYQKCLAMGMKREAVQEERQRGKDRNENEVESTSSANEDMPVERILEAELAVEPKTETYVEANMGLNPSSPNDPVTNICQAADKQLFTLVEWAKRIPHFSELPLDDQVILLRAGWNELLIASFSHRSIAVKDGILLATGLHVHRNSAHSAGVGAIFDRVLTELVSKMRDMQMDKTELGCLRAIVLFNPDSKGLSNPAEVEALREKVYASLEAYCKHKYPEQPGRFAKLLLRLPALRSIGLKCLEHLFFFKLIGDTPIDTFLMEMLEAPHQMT
Sequence of Glucocorticoid receptor (Homo sapiens) (P04150 whole entry, looked up): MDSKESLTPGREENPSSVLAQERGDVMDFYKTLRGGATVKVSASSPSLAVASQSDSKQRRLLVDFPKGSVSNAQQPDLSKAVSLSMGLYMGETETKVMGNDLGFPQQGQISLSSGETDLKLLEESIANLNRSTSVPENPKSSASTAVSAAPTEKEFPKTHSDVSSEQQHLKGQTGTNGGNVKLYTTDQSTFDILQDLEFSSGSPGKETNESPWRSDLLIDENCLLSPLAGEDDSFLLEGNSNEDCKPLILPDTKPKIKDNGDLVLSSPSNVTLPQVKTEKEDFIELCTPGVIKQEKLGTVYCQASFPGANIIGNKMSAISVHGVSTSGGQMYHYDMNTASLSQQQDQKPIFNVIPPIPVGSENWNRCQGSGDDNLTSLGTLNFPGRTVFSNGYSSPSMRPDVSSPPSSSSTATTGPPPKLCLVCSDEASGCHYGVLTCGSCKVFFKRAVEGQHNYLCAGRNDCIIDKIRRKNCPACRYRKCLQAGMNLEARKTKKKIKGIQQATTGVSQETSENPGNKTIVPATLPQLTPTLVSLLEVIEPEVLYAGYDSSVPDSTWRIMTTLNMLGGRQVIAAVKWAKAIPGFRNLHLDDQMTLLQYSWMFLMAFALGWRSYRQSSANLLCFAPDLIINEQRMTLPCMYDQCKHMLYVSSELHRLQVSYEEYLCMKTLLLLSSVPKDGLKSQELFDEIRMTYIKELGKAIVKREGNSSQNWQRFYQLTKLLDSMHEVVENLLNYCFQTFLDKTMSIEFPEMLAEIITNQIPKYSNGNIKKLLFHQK
Sequence of Estrogen receptor (Homo sapiens) (P03372 whole entry, looked up): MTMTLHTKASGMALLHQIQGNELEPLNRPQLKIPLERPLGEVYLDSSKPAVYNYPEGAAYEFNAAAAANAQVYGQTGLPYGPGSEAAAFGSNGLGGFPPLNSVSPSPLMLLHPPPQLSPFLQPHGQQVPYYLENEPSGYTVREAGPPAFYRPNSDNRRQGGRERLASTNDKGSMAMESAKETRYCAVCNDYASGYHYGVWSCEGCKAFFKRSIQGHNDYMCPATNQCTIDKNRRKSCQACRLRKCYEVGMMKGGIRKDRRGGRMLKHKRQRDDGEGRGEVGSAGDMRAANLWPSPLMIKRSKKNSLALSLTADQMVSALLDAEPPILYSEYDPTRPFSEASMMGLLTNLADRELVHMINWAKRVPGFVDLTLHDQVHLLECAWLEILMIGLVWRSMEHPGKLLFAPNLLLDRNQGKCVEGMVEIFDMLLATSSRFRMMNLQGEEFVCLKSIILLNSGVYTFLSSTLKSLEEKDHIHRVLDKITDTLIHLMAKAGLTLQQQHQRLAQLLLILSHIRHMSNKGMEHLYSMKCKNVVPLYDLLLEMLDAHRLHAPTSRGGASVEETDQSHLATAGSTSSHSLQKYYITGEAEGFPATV
Sequence of Peroxisome proliferator-activated receptor delta (Homo sapiens) (Q03181 whole entry, looked up): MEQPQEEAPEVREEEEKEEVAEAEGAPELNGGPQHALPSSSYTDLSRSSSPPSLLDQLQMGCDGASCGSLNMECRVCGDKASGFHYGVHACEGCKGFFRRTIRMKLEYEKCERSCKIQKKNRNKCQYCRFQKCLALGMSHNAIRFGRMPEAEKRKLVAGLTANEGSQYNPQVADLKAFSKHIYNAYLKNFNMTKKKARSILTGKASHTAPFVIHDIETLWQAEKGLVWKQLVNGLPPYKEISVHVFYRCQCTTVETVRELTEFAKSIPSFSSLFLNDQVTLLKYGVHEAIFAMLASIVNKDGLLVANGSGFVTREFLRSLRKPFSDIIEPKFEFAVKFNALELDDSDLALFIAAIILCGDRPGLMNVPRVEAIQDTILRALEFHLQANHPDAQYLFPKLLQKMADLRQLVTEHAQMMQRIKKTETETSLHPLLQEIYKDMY
Sequence of Peroxisome proliferator-activated receptor gamma (Homo sapiens) (P37231 whole entry, looked up): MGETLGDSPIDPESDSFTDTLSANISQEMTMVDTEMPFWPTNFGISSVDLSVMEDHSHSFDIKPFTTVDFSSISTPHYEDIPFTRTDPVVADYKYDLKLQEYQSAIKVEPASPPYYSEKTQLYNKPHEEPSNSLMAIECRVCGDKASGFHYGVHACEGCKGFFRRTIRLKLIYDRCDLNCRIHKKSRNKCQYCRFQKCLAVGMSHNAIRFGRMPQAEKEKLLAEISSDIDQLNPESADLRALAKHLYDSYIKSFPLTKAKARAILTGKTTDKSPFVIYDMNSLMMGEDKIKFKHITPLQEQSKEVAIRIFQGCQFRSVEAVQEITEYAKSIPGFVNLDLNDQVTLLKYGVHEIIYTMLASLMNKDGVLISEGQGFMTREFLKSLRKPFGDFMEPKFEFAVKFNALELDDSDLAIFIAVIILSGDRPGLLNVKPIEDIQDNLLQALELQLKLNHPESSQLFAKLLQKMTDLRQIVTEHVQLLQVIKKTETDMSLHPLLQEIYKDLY

For `COC(=O)Nc1cccc(OC(=O)Nc2cccc(C)c2)c1`, the Potency in [1] and in assay [2] was > 92 µM (inactive) each time. Moreover, the Potency result in assay [3] and in [4] was “inactive” in each case. For the same compound, in assay [5], the activation was -3.09% (inactive). Besides, the result in assay [6], in assay [7] and in [8] was inactive.

Consider `C=CC(=O)OC`, for which the Potency in assay [1] and in assay [2] was > 92 µM (inactive) throughout. In addition, the Potency result in assay [3], in assay [9], in [11], in assay [12], in assay [13] and in assay [14] was “inactive” in each case. For the same compound, the call in assay [10], in [7] and in [8] was inactive.

Turning to `Oc1cccc(Cl)c1Cl`, the Potency in assay [1] and in [2] was > 92 µM (inactive) throughout. In addition, the Potency entry in assay [3], in assay [9], in [15], in assay [16], in assay [11] and in [13] was “inactive” each time. Also, the activation in assay [5] is -0.403% (inactive); in [17], 0.0475% (inactive). Further, the outcome in assay [6], in assay [7] and in assay [8] was inactive.

As to `Cc1cc(N=Nc2ccccc2C)ccc1N`, the Potency was > 92 µM (inactive) in assay [18]; > 92 µM (inactive) in assay [2]; 1.88 µM (active) and 4.86 µM (active) in [12]; 44.7 µM (active) in [17]. Moreover, the activation in [5] was -7.11% (inactive). For the same compound, the max response in assay [19] is -21.5%. For the same compound, the outcome in assay [20] and in [7] was inactive.

Consider `O=C(O)C(Br)CBr` (stereo not given), for which the results for the Potency in [18], in assay [2] and in assay [12] were > 92 µM (inactive), > 92 µM (inactive) and 42.2 µM (active), respectively. Further, the result in assay [10], in assay [20] and in [8] was inactive. Further, the Potency entry in [15], in assay [16] and in assay [14] was “inactive” in each case. The activation in assay [5] was -2.23% (inactive); in assay [17], 2.43% (inactive). In addition, the max response in assay [19] is 31.3%.

As to `O=S(=O)(Cl)c1ccccc1`, the Potency in assay [1] and in assay [2] was > 92 µM (inactive) each time. For the same compound, the activity change, negative = cytotoxicity in assay [3] was -155% (active). Also, the Potency result in [9], in assay [4], in assay [11], in [12], in assay [13] and in assay [14] was “inactive” in each case. The max response in [19] is 7.79% and -11.8%. Besides, the result in [20], in [7] and in assay [8] was inactive. Also, the activation in assay [17] is 0.182% (inactive) and 1.5% (inactive).

On to `Cc1ccc([N+](=O)[O-])cc1`, for which the Potency in assay [1] and in assay [2] was > 92 µM (inactive) throughout. The Potency entry in assay [3], in assay [9], in assay [15], in [16], in [11] and in assay [13] was “inactive” each time. For the same compound, the Potency result in assay [14] was “inactive”. The call in assay [10], in [6], in assay [20], in assay [7] and in assay [8] was inactive. In addition, the activation in assay [5] is -2.83% (inactive); in [17] it was -0.408% (inactive). Moreover, in assay [19], the max response came out at 22.5%.

On to `CCBr`, for which the Potency in assay [1] was > 92 µM (inactive). Further, the Potency result in assay [3], in [15], in assay [16], in assay [12] and in assay [13] was “inactive” each time. The activation in assay [5] was 4.52% (inactive). The outcome in assay [6], in [20] and in assay [8] was inactive. For the same compound, in assay [19], the max response came out at 13.3%.

As for `Nc1ccc2ccccc2c1`, the Potency in assay [1] and in assay [2] was > 92 µM (inactive) each time. Also, the Potency result in assay [3], in assay [9], in assay [4], in assay [15], in [16] and in assay [14] was “inactive” throughout. The result in assay [10], in [7] and in assay [8] was inactive.
